# Measured values taken from PubChem BioAssay (NCATS).
# Records with an inconclusive call do not appear. Calls of active or inactive are those of the source. Calls come from the whole dose curve; as a rule, active = well fitted inhibition curve with a large enough effect; inconclusive = small, poorly fitted or top-dose-only effect; inactive = no such curve, though single readings can be large or run the other way.
# Biological target: Retinaldehyde dehydrogenase 3 (Homo sapiens) (UniProt P47895)
# Experiment: qHTS for Inhibitors of the Aldehyde Dehydrogenase Family (ALDH1A3) Confirmatory screens (AID 2061311); note: nearly all actives have a fitted effect of over 60% in size
# Settings: ALDH inhibition qHTS; series mostly up to 46 µM; activity change, negative = inhibition: at the top concentration
# % is set by controls: 0 for no effect and ±100 for the full control effect; potency is the fitted concentration of half-maximal effect.
Structure (SMILES),Potency,"activity change, negative = inhibition",outcome
N#Cc1ccc(-c2ccc(CNc3ccc(N4CCOCC4)cc3)cn2)cc1,12.7 µM (active),,
CN(C)c1ccc(-c2csc(N3CCC(C(N)=O)CC3)n2)cc1,12.7 µM (active),,
CC(=O)N1CCN(c2ccc(NCc3ccc(Br)o3)cc2)CC1,17.9 µM (active),,
CC(=O)c1c(C)n(-c2cccc(C)c2)c2ccc(OC(=O)COc3ccccc3)cc12,,-2.83% (inactive),
CSCCC(NS(=O)(=O)c1ccc2c(c1)oc(=O)n2C)C(=O)N1CCN(c2ccc(C(C)=O)cc2)CC1 (stereo not given),,-7.18% (inactive),
COc1ccc(-n2c(C)c(C(C)=O)c3cc(OC(=O)c4ccc(C)cc4)ccc32)cc1,,-1.16% (inactive),
CN1CCN(C(=O)c2cccc(-c3ccc(CNc4ccc(N5CCN(C(=O)OC(C)(C)C)CC5)cc4)o3)c2)CC1,,,inactive
N#CNC(=O)c1ccc(-n2cccc2/C=C2\NC(=O)N(CC(=O)Nc3ccc(F)cc3)C2=O)cc1,,-19.3% (inactive),
Cc1cccc(-c2ccccc2C=O)c1,,9.73% [at 85.7 µM] (inactive),
Cc1ccsc1CN(C)c1ncnc2ccc(-c3oc(-c4ccccc4)nc3C)cc12,14.1 µM (active),,
CC(=O)N1CCN(c2ccc(NCc3ccco3)cc2)CC1,10.1 µM (active),,
CCn1cnc2c(Nc3ccc(CC(=O)N=C(N)N)cc3)nc(C#N)nc21,,-14.1% (inactive),
Cc1oc(-c2ccccc2F)nc1CS(=O)(=O)CC(=O)N1CCN(c2cccc(C(F)(F)F)c2)CC1,,-15.6% (inactive),
CCOC(=O)c1c(C)n(-c2ccc(OC)cc2)c2ccc(OC(=O)COc3ccccc3)cc12,,8.76% (inactive),
CC(=O)c1c(C)n(-c2cccc(Cl)c2)c2ccc(OC(=O)c3ccccc3)cc12,,2.24% (inactive),
CCOC(=O)c1c(C)n(-c2ccccc2)c2ccc(OC(=O)c3ccccc3)cc12,,5.81% (inactive),
Cc1cc(NS(=O)(=O)c2ccc(Nc3nc(-c4ccc(C)c(C)c4)cs3)cc2)no1,,-16% (inactive),
Cc1ccc(CNc2ncnc3ccc(-c4ccc([C@@H](C)O)o4)cc23)o1,12.7 µM (active),,
Cn1sc(=O)n(Cc2ccccc2)c1=O,12.7 µM (active),,
Cc1ccc(CNc2ncnc3ccc(-c4oc(-c5ccccc5)nc4C)cc23)o1,22.5 µM (active),,

Structure (SMILES),Potency,"activity change, negative = inhibition",outcome
O=C(CCC1CCCN(S(=O)(=O)c2ccccc2F)C1)NCCCN1CCOCC1 (stereo not given),,,inactive
Cc1ccc(S(=O)(=O)Nc2cnccc2C(=O)Nc2nc(-c3ccco3)cs2)cc1,7.12 µM (active),,
CC(=O)c1c(C)n(-c2ccc(Cl)cc2)c2ccc(OC(=O)COc3ccccc3)cc12,,0.437% (inactive),
Cc1cc(C)cc(-c2ccccc2C=O)c1,,5.54% [at 85.7 µM] (inactive),
COc1ccc(Cl)cc1C(=O)NCc1nnc2cc(-c3nc(C)no3)ccn12,,-7.9% (inactive),
CC(=O)c1c(C)n(-c2ccc(C)cc2)c2ccc(OC(=O)COc3ccccc3)cc12,,4.37% (inactive),
O=C1Cc2cc(S(=O)(=O)N3CCN(c4ccc(Cl)cc4)CC3)ccc2N1,,,inactive [at 85.7 µM]
Cc1ccc2nc3sc(C(=O)NC4CCC(O)CC4)cc3cc2c1 (stereo not given),20.1 µM (active),,
Nc1cc(S(=O)(=O)N2CCN(S(=O)(=O)c3ccc4c(c3)OCCO4)CC2)ccn1,,-14.1% [at 0.022 µM] (inactive),
Cc1ccc(-c2cccc(C=O)c2)c(C)c1,,-6.2% [at 85.7 µM] (inactive),
COc1ccc2c(c1)c(C(=O)CN(C)C)c(C)n2C,,1.06% (inactive),
O=C(Nc1ncc(Cc2ccc(C(F)(F)F)cc2)s1)c1ccc(-c2ccccc2[N+](=O)[O-])o1,11.3 µM (active),,
COc1cc(O)c(C(CC(=O)N2C[C@H](C)C[C@H](C)C2)c2ccc3c(c2)OCO3)c(OC)c1 (stereo not given in full),,-24.8% [at 85.7 µM] (inactive),
COc1ccc(-c2nc3ccccc3c(=O)n2Cc2ccccc2)cc1CNc1ccc(NC(C)=O)cc1,11.3 µM (active),,
Cc1cccc(C(=O)NCc2nnc3cc(-c4nc(C)no4)ccn23)c1,,-8.31% (inactive),
Cc1cc(C)cc(-c2ccc(C=O)cc2)c1,,40.8% [at 85.7 µM] (inactive),
Cc1ccc(-c2ccccc2C=O)c(C)c1,,6.68% [at 99.6 µM] (inactive),
COc1cccc(S(=O)(=O)NC2CCN(C#N)C2)c1 (stereo not given),,,inactive
C[C@@H](CO)Nc1cc2c(cc1[S+](=O)([O-])Nc1ccc(Cl)c(Cl)c1)CCC(=O)N2,,-14.6% (inactive),
O=C(NCC(=O)N1CCN(Cc2ccccc2)CC1)c1cccc(-c2ccsc2)c1,,0.41% (inactive),
